Results published in PubChem BioAssay (EPA / NIEHS).
Where “and” joins values, the source holds several entries; their conditions need not be identical. Equal entries are not always repeated. Results filed as inconclusive are left out. The source holds several records for some structures; these can differ, active in one and inactive in another. Calls of active or inactive are those of the source. Rule for the calls, unless noted: active = hit-call score of the fitted dose curve at least 0.9, where 1 is the maximum; inactive = score below 0.9.

Tests used:
[1] = read-out: Transforming Growth Factor (TGFB1), TGFB1 (gene 7040); experiment: LTEA_HepaRG_TGFB1: Life Technologies and Expression Analysis (LTEA) Assay for Transforming Growth Factor (TGFB1) Transporter using HepaRG (AID 2283533); details: mRNA level, 48 h; actives raise or lower the signal
Outline: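 TGFB1 transcript measured by qRT-PCR with normalisation to three housekeeping genes (ACTB, GAPDH, POLR2A); human HepaRG line treated in duplicate for 48 hr with an 8-point series topping at 100 uM, 0.5% DMSO vehicle, bidirectionally fitted.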

TIMP1, TIMP1 (gene 7076) = experiment: LTEA_HepaRG_TIMP1: Life Technologies and Expression Analysis (LTEA) Assay for TIMP1 using HepaRG (AID 2283534); details: mRNA level, 48 h; actives raise or lower the signal
Outline: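 Bidirectional change in TIMP1 transcript versus 0.5% DMSO, measured by TaqMan qRT-PCR with three housekeeping genes for normalization. HepaRG human liver cells dosed 48 h in duplicate, top concentration 100 uM with half-log dilutions.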

[2] = read-out: Tumor necrosis factor receptor 1 (TNFRSF1A), TNFRSF1A (gene 7132); experiment: LTEA_HepaRG_TNFRSF1A: Life Technologies and Expression Analysis (LTEA) Assay for Tumor necrosis factor receptor 1 (TNFRSF1A) using HepaRG (AID 2283535); details: mRNA level, 48 h; actives raise or lower the signal
Outline: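 mRNA measured by qRT-PCR (TaqMan, Fluidigm arrays) against ACTB/GAPDH/POLR2A housekeepers after 48 h chemical exposure of HepaRG cells. Top concentration 100 uM, half-log 8-point series, duplicates; vehicle 0.5% DMSO, both fit directions.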

[3] = read-out: Thyroid Hormone Responsive (THRSP), THRSP (gene 7069); experiment: LTEA_HepaRG_THRSP: Life Technologies and Expression Analysis (LTEA) Assay for Thyroid Hormone Responsive (THRSP) using HepaRG (AID 2283536); details: mRNA level, 48 h; actives raise or lower the signal
Outline: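 Differentiated HepaRG cells treated 48 h in serum-free induction medium with 8 half-log concentrations up to 100 uM (0.5% DMSO), duplicates. THRSP mRNA by TaqMan qRT-PCR normalised to ACTB, GAPDH, POLR2A; bidirectional fit versus DMSO.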

[4] = read-out: Cellular tumor antigen p53 (Homo sapiens) (UniProt P04637); experiment: LTEA_HepaRG_TP53: Life Technologies and Expression Analysis (LTEA) Assay for Tumor Protein P53 (TP53) using HepaRG (AID 2283537); details: mRNA level, 48 h; actives raise or lower the signal
Outline: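 Differentiated HepaRG cells in serum-free induction medium exposed 48 h in duplicate to 8 half-log concentrations, top 100 uM, 0.5% DMSO. TP53 mRNA by TaqMan qRT-PCR (Fluidigm), normalized to ACTB, GAPDH, POLR2A; fitted bidirectionally versus DMSO.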

[5] = read-out: UDP glucuronosyltransferase (UGT1A1), UGT1A1 (gene 54658); experiment: LTEA_HepaRG_UGT1A1: Life Technologies and Expression Analysis (LTEA) Assay for UDP glucuronosyltransferase (UGT1A1) using HepaRG (AID 2283538); details: mRNA level, 48 h; actives raise or lower the signal
Outline: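 HepaRG cells, 0.5% DMSO vehicle, 48 h exposure in serum-free induction medium to 8-point half-log series topping at 100 uM, in duplicate. UGT1A1 mRNA by Fluidigm qRT-PCR, normalized to ACTB/GAPDH/POLR2A; bidirectional fit versus DMSO.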

[6] = read-out: UDP glucuronosyltransferase (UGT1A6), UGT1A6 (gene 54578); experiment: LTEA_HepaRG_UGT1A6: Life Technologies and Expression Analysis (LTEA) Assay for UDP glucuronosyltransferase (UGT1A6) using HepaRG (AID 2283539); details: mRNA level, 48 h; actives raise or lower the signal
Outline: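 Expression was quantified by TaqMan qRT-PCR on Fluidigm arrays with ACTB/GAPDH/POLR2A normalization and bidirectional fitting against 0.5% DMSO. HepaRG cells (~100,000/well) were treated in duplicate for 48 h at eight half-log concentrations up to 100 uM in serum-free induction medium.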

[7] = read-out: X-box binding protein 1 (XBP1), XBP1 (gene 7494); experiment: LTEA_HepaRG_XBP1: Life Technologies and Expression Analysis (LTEA) Assay for X-box binding protein 1 (XBP1) using HepaRG (AID 2283540); details: mRNA level, 48 h; actives raise or lower the signal
Outline: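 XBP1 transcript by qRT-PCR (housekeeping-normalized: ACTB, GAPDH, POLR2A) after 48 h chemical treatment of HepaRG cells, 8-point half-log series topping at 100 uM, vehicle 0.5% DMSO. Gain and loss of signal fitted relative to DMSO.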

[8] = LTEA_HepaRG_LDH_cytotoxicity: Cytotoxicity Assessment in the Life Technologies and Expression Analysis (LTEA) Assay (AID 2283563; active = hit-call score of the fitted dose curve at least 0.9, where 1 is the maximum)
Outline: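 LDH release into culture medium read after 48 h chemical treatment of HepaRG cells. Duplicate wells, eight-point half-log series topping at 100 uM, 0.5% DMSO vehicle and baseline.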

[9] = ATG_XTT_Cytotoxicity: Cytotoxicity Assessment in the Attagene TRANS-FACTORIAL HepG2 Assay (AID 2283584; active = hit-call score of the fitted dose curve at least 0.9, where 1 is the maximum)
Outline: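 Viability endpoint from XTT after 24 h chemical exposure of reporter-transfected human HepG2 liver cells; signal loss fitted relative to DMSO negative control.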

[10] = TOX21_p53_BLA_p2_viability: Viability Assessment in the Tox21 HCT-116 p53 Agonism Beta-lactamase Assay, Phase 2 (AID 2283591; active = hit-call score of the fitted dose curve at least 0.9, where 1 is the maximum;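 note: compound exposure lasted 16 h at 37 °C; actives lower the ATP signal meaning cytotoxicity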)
Outline: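 HCT116 p53-bla cells, 4000/well, dosed after 5 h plating (217-fold dilution of DMSO stocks) and incubated 16 h at 37C. Viability taken as cellular ATP by CellTiter-Glo luminescence after 30 min RT; signal loss marks cytotoxicity.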

[11] = biological target: Cellular tumor antigen p53 (Homo sapiens) (UniProt P04637); experiment: TOX21_p53_BLA_p2_ratio: Tox21 HCT-116 p53 Agonism Beta-lactamase Assay, Ratio, Phase 2 (AID 2283592; active = hit-call score of the fitted dose curve at least 0.9, where 1 is the maximum)
Cellular tumor antigen p53 (Homo sapiens), sequence (P04637 whole entry, looked up): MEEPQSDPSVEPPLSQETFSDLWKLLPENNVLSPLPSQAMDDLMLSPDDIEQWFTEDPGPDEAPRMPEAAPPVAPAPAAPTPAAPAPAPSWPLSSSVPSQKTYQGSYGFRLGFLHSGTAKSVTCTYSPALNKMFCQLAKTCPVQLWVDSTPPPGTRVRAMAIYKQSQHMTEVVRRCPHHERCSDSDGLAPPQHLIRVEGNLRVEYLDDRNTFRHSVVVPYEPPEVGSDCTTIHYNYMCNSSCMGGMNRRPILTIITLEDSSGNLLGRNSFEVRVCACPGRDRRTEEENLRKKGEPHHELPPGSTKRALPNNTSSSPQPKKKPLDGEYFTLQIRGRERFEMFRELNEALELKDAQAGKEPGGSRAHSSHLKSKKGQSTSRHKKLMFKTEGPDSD
Outline: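 Gain-of-signal p53 agonism was scored from the beta-lactamase FRET ratio (460/530 nm, 405 nm excitation) in HCT116 cells treated 16 h at 37C, 5% CO2, with DMSO serving as negative control and baseline.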

[12] = TOX21_p53_BLA_p3_viability: Viability Assessment in the Tox21 HCT-116 p53 Agonism Beta-lactamase Assay, Phase 3 (AID 2283593; active = hit-call score of the fitted dose curve at least 0.9, where 1 is the maximum;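 note: cells exposed to compound for 16 h before reading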)
Outline: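 HCT116 cells, 4000/well, dosed 5 h after plating by pin transfer (217-fold dilution from DMSO stock) and incubated 16 h at 37C, 5% CO2. Viability read as ATP luminescence with CellTiter-Glo after 30 min at room temperature.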

[13] = biological target: Cellular tumor antigen p53 (Homo sapiens) (UniProt P04637); experiment: TOX21_p53_BLA_p3_ratio: Tox21 HCT-116 p53 Agonism Beta-lactamase Assay, Ratio, Phase 3 (AID 2283596; active = hit-call score of the fitted dose curve at least 0.9, where 1 is the maximum)
Outline: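 HCT116 p53-bla cells (4000/well) given compound in DMSO (217-fold dilution) after 5 h, incubated 16 h at 37C. CCF4-AM substrate 2 h at room temperature; 460/530 nm emission ratio, gain fitted against DMSO.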

[14] = TOX21_p53_BLA_p4_viability: Viability Assessment in the Tox21 HCT-116 p53 Agonism Beta-lactamase Assay, Phase 4 (AID 2283597; active = hit-call score of the fitted dose curve at least 0.9, where 1 is the maximum;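 note: hits lower the luminescence signal meaning cytotoxicity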)
Outline: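 Following a 16 h exposure at 37C, the treated HCT116 wells were first read for the FRET ratio. They were then lysed with CellTiter-Glo, and ATP luminescence was recorded after 30 min at room temperature.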

[15] = biological target: Cellular tumor antigen p53 (Homo sapiens) (UniProt P04637); experiment: TOX21_p53_BLA_p5_ratio: Tox21 HCT-116 p53 Agonism Beta-lactamase Assay, Ratio, Phase 5 (AID 2283599; active = hit-call score of the fitted dose curve at least 0.9, where 1 is the maximum)
Outline: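 HCT-116 p53-bla cells (4000/well) plated 5 h, dosed with compound (217-fold DMSO dilution) for 16 h at 37 C; CCF4-AM substrate 2 h at room temperature. Activity is the 460/530 nm emission ratio (405 nm excitation), fitted in gain-of-signal direction versus DMSO.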

[16] = TOX21_p53_BLA_p5_viability: Viability Assessment in the Tox21 HCT-116 p53 Agonism Beta-lactamase Assay, Phase 5 (AID 2283600; active = hit-call score of the fitted dose curve at least 0.9, where 1 is the maximum)
Outline: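 After the 460/530 nm beta-lactamase measurement, the wells received an ATP-detection luciferase reagent; signal was read 30 min later at RT. Compound treatment lasted 16 h on cells pre-incubated 5 h post-seeding.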

[17] = biological target: Cellular tumor antigen p53 (Homo sapiens) (UniProt P04637); experiment: TOX21_p53_BLA_p4_ratio: Tox21 HCT-116 p53 Agonism Beta-lactamase Assay, Ratio, Phase 4 (AID 2283601; active = hit-call score of the fitted dose curve at least 0.9, where 1 is the maximum)
Outline: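 HCT-116 p53 beta-lactamase reporter cells (4000/well) preincubated 5 h, then compound (217-fold dilution of DMSO stock) for 16 h at 37C. CCF4-AM substrate added 2 h at room temperature; 460/530 nm emission ratio fitted upward versus DMSO.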

[18] = Tanguay_ZF_120hpf_MORT_legacy: (Legacy) Oregon State University Tanguay Lab 120 Hour Post-fertilization zebrafish Assay for Mortality (AID 2283633; active = hit-call score of the fitted dose curve at least 0.9, where 1 is the maximum)
Outline: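 Static waterborne exposure from 6 to 120 hpf at 28C of single dechorionated wild-type (5D) embryos per well, 0.64% DMSO final. Death recorded present/absent by brightfield at 24 and 120 hpf.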

[19] = Tanguay_ZF_120hpf_YSE_legacy: (Legacy) Oregon State University Tanguay Lab 120 Hour Post-fertilization zebrafish Assay for Yolk Sac Edema (AID 2283634; active = hit-call score of the fitted dose curve at least 0.9, where 1 is the maximum;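 for AC50: actives raise the incidence of yolk sac edema above the DMSO baseline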)
Outline: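 Presence or absence of yolk sac edema was recorded at 120 hpf in surviving larvae. These were wild-type Tropical 5D embryos, chorion removed at 4 hpf, held in static exposure at 28C from 6 hpf with 0.64% DMSO vehicle.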

Measured: AC50

CC(C)(C)C(O)C(Oc1ccc(Cl)cc1)n1cncn1 (centres undefined)
active: [3] 35.3 µM and 36 µM and 27.9 µM | [4] 0.354 µM | [5] 3.12 µM and 2.49 µM and 3.05 µM | [6] 0.381 µM | [19] 40.2 µM and 31 µM and 43.9 µM
inactive: [1] | TIMP1, TIMP1 (gene 7076) | [2] | [4] | [6] | [7] | [8] | [9] | [10] | [11] | [12] | [13] | [14] | [15] | [16] | [17] | [18]

O=[N+]([O-])/N=C1\NCCN1Cc1ccc(Cl)nc1
active: [2] 28.1 µM | [3] 50 µM | [7] 25.5 µM
inactive: [1] | TIMP1, TIMP1 (gene 7076) | [5] | [6] | [8] | [18] | [19]

CC(C)OC(=O)Nc1cccc(Cl)c1
active: [2] 50 µM
not listed: [9] | [10] | [16]
inactive: all other assays above
